Structures are written as SMILES.
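Further: values are mean inhibition of TBK1, screened as part of the GSK published kinase inhibitor set.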

For this assay, the target named is T1, Serine/threonine-protein kinase TBK1 (Homo sapiens) (UniProt Q9UHD2).
T1 sequence (whole entry): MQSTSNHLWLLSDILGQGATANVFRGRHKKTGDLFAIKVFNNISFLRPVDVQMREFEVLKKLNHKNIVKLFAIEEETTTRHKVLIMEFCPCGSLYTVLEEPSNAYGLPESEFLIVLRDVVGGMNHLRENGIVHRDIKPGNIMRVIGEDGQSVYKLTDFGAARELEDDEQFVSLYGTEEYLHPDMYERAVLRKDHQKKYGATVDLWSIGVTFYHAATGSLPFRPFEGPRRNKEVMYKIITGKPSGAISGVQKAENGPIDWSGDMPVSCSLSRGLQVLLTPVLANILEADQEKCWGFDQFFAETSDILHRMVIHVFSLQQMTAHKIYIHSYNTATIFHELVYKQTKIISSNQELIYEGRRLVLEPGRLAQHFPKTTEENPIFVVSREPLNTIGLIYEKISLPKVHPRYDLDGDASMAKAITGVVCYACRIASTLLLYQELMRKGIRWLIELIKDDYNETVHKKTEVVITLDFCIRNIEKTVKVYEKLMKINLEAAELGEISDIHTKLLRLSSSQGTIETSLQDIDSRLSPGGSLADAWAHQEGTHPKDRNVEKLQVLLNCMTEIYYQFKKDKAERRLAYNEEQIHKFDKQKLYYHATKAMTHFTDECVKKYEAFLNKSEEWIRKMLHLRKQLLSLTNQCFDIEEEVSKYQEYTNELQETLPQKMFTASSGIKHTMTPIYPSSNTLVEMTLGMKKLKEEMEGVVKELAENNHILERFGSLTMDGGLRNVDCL
The settings on record: at 1 µM.
Take `COc1ccc2ncn(-c3cc(O[C@H](C)c4ccccc4Cl)c(C(N)=O)s3)c2c1`: the inhibition – broadly, the drop in the measured response relative to a control, in per cent – was 3.86%.
On to `C#Cc1cccc(Nc2ncnc3ccc(OCCCCNCCS(C)(=O)=O)cc23)c1`, for which the inhibition is 8.32%.
The value for `NS(=O)(=O)c1ccc(Nc2cc(-c3ccc(O)c(F)c3)n[nH]2)cc1` was 7.59%; that for `C[C@@H](Oc1cc(-n2cnc3ccc(OCC4CCN(C)CC4)cc32)sc1C(N)=O)c1ccccc1Cl` was 6.08%.
The value for `Fc1ccc(-c2ncn(CCCN3CCOCC3)c2-c2ccncc2)cc1` was 0.48%; that for `NS(=O)(=O)c1ccc(N/N=C2\C(=O)Nc3ccc(C(=O)NCCCn4ccnc4)cc32)cc1` was 30.4%.
Turning to `COc1ccc2cc(-c3c(-c4ccncc4)nc(-c4ccc(S(C)(=O)=O)cc4C)n3C)ccc2c1`, the inhibition amounted to 5.22%.
`Clc1ccc(CNc2nccc(-c3cnn4ncccc34)n2)cc1`: the inhibition was 2.91%.
The value for `COC(=O)Nc1nc2ccc(Sc3ccc(NC(=O)Nc4cc(C(F)(F)F)ccc4F)cc3)cc2[nH]1` was 2.38%; that for `Fc1ccc(-c2ncn(C3CCNCC3)c2-c2ccnc(Oc3ccc4c(c3)OCO4)n2)cc1` was 4.07%.
The value for `Cc1ccc(C(=O)NC(C)C)cc1-c1ccc(C(=O)NCC2CC2)cc1` was -1.07%; that for `CCS(=O)(=O)c1ccc(OC)c(Nc2ncc(-c3ccccc3Cl)o2)c1` was 7.68%.
For the compound `NC(=O)c1cc(-c2ccncc2)cc(-c2ccccc2)c1N`, the inhibition is 9.27%.
As for `c1ccc(-c2n[nH]cc2-c2ccnc(-c3ccc(OCCN4CCOCC4)cc3)c2)nc1`, the inhibition stood at 1.95%.
`Cc1ccc(C(=O)NC2CCC2)cc1-c1ccc(C(=O)NCC2CC2)cc1`: the inhibition is 2.24%.
As to `CN(c1ccc(NC(=O)Nc2c(Cl)cccc2Cl)cc1)c1ccnc(Nc2cccc(CS(C)(=O)=O)c2)n1`, the inhibition is 8.89%.
Turning to `CS(=O)(=O)CCNCc1cc(-c2cc3c(Nc4ccc(OCc5cccc(F)c5)c(Cl)c4)ncnc3s2)cs1`, the inhibition stood at 4.88%.
For the compound `Fc1ccc(-c2c(-c3ccncc3)nc3n2CCS3)cc1`, the inhibition came out at 2.15%.
Consider `Cc1ccc(NC(=O)c2ccoc2)cc1-c1ccc(C(=O)NCC2CC2)cc1`, for which the inhibition turned out to be 0.72%.
With `NS(=O)(=O)c1ccc(N/N=C2\C(=O)Nc3ccc(-c4cnco4)cc32)cc1`, the inhibition was determined as 38.4%.
In the case of `O=C(Nc1n[nH]c2cc(-c3cc(F)ccc3F)ccc12)C1CC1`, the inhibition turned out to be 5.44%.
In the case of `Nc1nccc(-c2c(-c3ccc(F)cc3)ncn2C2CCC(O)CC2)n1` (centres undefined), the inhibition was 1.41%.
For the compound `C[C@@H](Oc1cc(-n2cnc3ccc(OC4CCN(C)CC4)cc32)sc1C(N)=O)c1ccccc1Cl`, the inhibition was found to be 4.33%.
The value for `CCS(=O)(=O)c1ccc(OC)c(Nc2ncc(-c3cccc(-c4ccccc4F)c3)o2)c1` was 5.42%.
The value for `O=C1Nc2ccc(I)cc2C1=Cc1cc(Br)c(O)c(Br)c1` was 2.5%; that for `COc1cccc(/C=N/Nc2ncnc3c2cnn3-c2cccc(OC)c2)c1` was 1.31%; that for `COc1cc2ncn(-c3cc(OCc4cccs4)c(C(N)=O)s3)c2cc1OC` was 16.7%.
For `NC(=O)c1ccc(Oc2nccc(-c3c(-c4ccc(F)cc4)ncn3C3CCNCC3)n2)cc1`, the inhibition is 4.3%.
The figure for `CN(C)CCCNc1nccc(-c2c(-c3ccc(F)cc3)nn3cc(C(F)(F)F)ccc23)n1` is 4.86%.
For the compound `O=C1NC(=O)C(c2cccc(Cl)c2)=C1Nc1ccc(Cl)c(C(=O)O)c1`, the inhibition amounted to 5.8%.
As for `NC(=O)Cc1ccccc1Oc1nccc(-c2c(-c3ccc(F)cc3)ncn2C2CCNCC2)n1`, the inhibition was found to be 4.55%.
`Fc1ccc(-c2ncn(C3CCNCC3)c2-c2ccnc(Oc3ccc(F)c(F)c3)n2)cc1`: the inhibition was found to be 5.03%.
On to `O=C(Nc1n[nH]c2cc(-c3ccccc3)ccc12)C1CC1`, for which the inhibition was found to be 8.06%.
As for `Cc1nnc(-c2ccc(C)c(-c3ccc(C(=O)NCc4ccc(Cl)cc4)cc3)c2)o1`, the inhibition amounted to 3.88%.

For the origin of these results see ChEMBL document CHEMBL1961873, “Compounds: GSK PKIS; Assays: Nanosyn kinase panel” (2012).
